# Results: PubChem BioAssay
# The source made the active and inactive calls. No rule for the calls is given here.
# Biological target: Pantothenate synthetase (Mycobacterium tuberculosis (strain ATCC 25618 / H37Rv)) (UniProt P9WIL5)
# Assay: Coupled enzyme confirmation of inhibitors against recombinant Mtb PanC (AID 375);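 also: 0% = full reaction with vehicle and 100% = no enzyme background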
# Conditions: coupled enzyme assay; at 10 µM, hits give high values
# Chain of Pantothenate synthetase (Mycobacterium tuberculosis (strain ATCC 25618 / H37Rv)) (P9WIL5 whole entry, looked up): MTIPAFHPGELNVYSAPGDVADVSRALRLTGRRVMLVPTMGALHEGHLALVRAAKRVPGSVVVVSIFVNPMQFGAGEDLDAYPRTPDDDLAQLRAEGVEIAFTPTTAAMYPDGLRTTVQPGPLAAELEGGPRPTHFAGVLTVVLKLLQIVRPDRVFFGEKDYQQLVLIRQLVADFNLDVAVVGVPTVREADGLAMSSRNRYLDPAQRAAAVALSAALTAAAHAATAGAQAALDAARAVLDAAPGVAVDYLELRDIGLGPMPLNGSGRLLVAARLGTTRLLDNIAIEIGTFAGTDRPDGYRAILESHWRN
row,SMILES,inhibition
1,CCc1ccc(NC(=O)CS(=O)CC(=O)NC(C)CCc2ccco2)cc1 (configuration not stated),2% (inactive)
2,N#CCc1c(C#N)c(N)nc(N2CCN(S(=O)(=O)c3ccccc3)CC2)c1C#N,6% (inactive)
3,COc1ccc(Cc2nnc3n2N=C(c2cc4ccccc4o2)CS3)cc1OC,0% (inactive)
4,CC(C)COc1nc2ccccc2nc1C(C#N)C(=O)NC1CCCCC1 (configuration not stated),0% (inactive)
5,CCOc1ccccc1NS(=O)(=O)c1c(C)noc1C,0% (inactive)
6,CCCn1c(SCC(=O)N2CCN(c3ccccc3)CC2)nc2ccccc2c1=O,0% (inactive)
7,O=c1c2ccccc2sn1-c1ccc(S(=O)(=O)N2CCCCC2)cc1,0% (inactive)
8,CCCOC(=O)C1[C@H]2C(=O)N(CCCOC)C[C@]23C=C[C@H]1O3 (some centres not stated),0% (inactive)
9,CC(=O)N(C)C1(c2nnnn2CCOC(=O)Nc2ccc(Cl)cc2)CCCCC1,0% (inactive)
10,CC(C)OC(=O)c1ccc(NC(=O)C2C3CC4OC(=O)C2C4C3)cc1 (configuration not stated),7% (inactive)
11,Cc1nn(-c2ccccc2)c(C)c1C(=O)OCC(=O)c1c(N)n(CC(C)C)c(=O)n(C)c1=O,9% (inactive)
12,CCOC(=O)CNc1ccc2c(c1)OCO2,0% (inactive)
13,O=C(Nc1ccccc1C(=O)N1CCOCC1)c1cccc(S(=O)(=O)N2CCCC2)c1,0% (inactive)
14,Cc1cc(=O)oc2c1c(C)nn2-c1ccc(C(=O)OC(C)C)cc1,0% (inactive)
15,c1ccc(CCn2nnnc2C(c2cccs2)N2CCOCC2)cc1 (configuration not stated),1% (inactive)
16,COc1ccc(N2CCN(C(=O)CSc3ccccc3N)CC2)cc1,0% (inactive)
17,CCCn1nc(NS(=O)(=O)c2ccccc2)c2cc3ccccc3nc21,1% (inactive)
18,CCc1ccc(N(CC(=O)NC2CCCC2)S(=O)(=O)c2c(C)noc2C)cc1,1% (inactive)
19,CCCn1c(=O)c2[nH]c(C3CCCC3)nc2n(CCC)c1=O,7% (inactive)
20,CN1Cc2c(N)cccc2C(c2ccccc2)C1 (configuration not stated),0% (inactive)
21,COc1ccc(CCNS(=O)(=O)c2ccc(C(=O)NCc3ccco3)cc2)cc1OC,0% (inactive)
22,CC1(C)CC(=O)C2=C(C1)N(Cc1ccco1)C(=O)C2(NC(=O)C1CCCCC1)C(F)(F)F (configuration not stated),4% (inactive)
